# Experimental data reported in publication PMC4081100, “A DNA-binding-site landscape and regulatory network analysis for NAC transcription factors in Arabidopsis thaliana”.
# Experiments:
# Assay in all cases: universal protein binding microarray (PBM); transcription factors of Arabidopsis thaliana; high values mean tight binding
# GST-ANAC019 NAC domain = target: T1, GST-ANAC019 NAC domain (Arabidopsis thaliana, UniProt Q9C932 14-162); details: protein: recombinant; tags: GST; chain copies: 2; dsDNA, one strand shown
# T1 sequence: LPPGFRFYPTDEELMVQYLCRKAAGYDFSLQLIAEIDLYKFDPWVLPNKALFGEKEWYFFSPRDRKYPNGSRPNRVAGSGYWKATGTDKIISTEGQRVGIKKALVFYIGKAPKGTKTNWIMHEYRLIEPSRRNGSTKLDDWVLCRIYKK
# How it was run: (§1)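 GST-tagged NAC-domain, full-length or DNA-binding-domain proteins were induced in cells, with zinc acetate added for zinc-finger proteins. They were purified on glutathione–Sepharose 4B and quantified by A280 or anti-GST western blot. Each was applied at 200 to 500 nM final, in duplicate, to custom all-10-mer Agilent 4 × 180K arrays made double-stranded by primer extension, with gapped and ungapped 8-mers scored. Binding is the normalised enrichment score (E-score).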
# [1] = target: T2, GST-ANAC092(1-285) full length (Arabidopsis thaliana, UniProt Q9FKA0 1-285); details: protein: recombinant; tags: GST; chain copies: 2; dsDNA, one strand shown
# T2 sequence: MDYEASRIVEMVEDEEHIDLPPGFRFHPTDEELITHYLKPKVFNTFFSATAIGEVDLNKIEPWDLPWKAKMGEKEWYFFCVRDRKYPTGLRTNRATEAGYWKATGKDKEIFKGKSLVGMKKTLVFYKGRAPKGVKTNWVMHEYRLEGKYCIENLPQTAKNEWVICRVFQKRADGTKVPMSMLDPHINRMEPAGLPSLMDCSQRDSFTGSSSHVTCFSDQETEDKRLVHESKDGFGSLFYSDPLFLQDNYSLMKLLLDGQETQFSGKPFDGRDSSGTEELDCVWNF
# How it was run: as §1
# GST-NAP(1-166) = target: T3, GST-NAP(1-166) (Arabidopsis thaliana, UniProt O49255 1-166); details: protein: recombinant; tags: GST; chain copies: 2; dsDNA, one strand shown
# T3 sequence: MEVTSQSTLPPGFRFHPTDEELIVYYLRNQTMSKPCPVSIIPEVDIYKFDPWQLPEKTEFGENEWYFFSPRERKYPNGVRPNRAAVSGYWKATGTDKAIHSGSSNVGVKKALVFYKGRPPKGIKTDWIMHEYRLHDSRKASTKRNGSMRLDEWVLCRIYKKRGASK
# How it was run: as §1
# GST-SND1(1-203) = target: T4, GST-SND1(1-203) (Arabidopsis thaliana, UniProt Q9LPI7 1-203); details: protein: recombinant; tags: GST; chain copies: 2; dsDNA, one strand shown
# T4 sequence: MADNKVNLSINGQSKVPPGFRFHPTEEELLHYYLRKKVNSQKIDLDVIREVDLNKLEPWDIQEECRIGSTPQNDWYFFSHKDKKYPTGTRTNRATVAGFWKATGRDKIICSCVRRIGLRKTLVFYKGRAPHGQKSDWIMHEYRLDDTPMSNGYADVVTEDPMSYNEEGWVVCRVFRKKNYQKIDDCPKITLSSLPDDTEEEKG
# How it was run: as §1
# GST-VND3 NAC domain = target: T5, GST-VND3 NAC domain (Arabidopsis thaliana, UniProt Q9FH59 12-162); details: protein: recombinant; tags: GST; chain copies: 2; dsDNA, one strand shown
# T5 sequence: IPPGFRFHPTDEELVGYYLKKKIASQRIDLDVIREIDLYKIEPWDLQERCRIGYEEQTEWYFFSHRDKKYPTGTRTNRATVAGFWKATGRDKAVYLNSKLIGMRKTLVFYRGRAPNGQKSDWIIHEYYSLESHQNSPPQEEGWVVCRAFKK
# How it was run: as §1
# GST-WRKY1(266-371) = GST-WRKY1(266-371) (Arabidopsis thaliana, UniProt Q9SI37 266-371); details: protein: recombinant; tags: GST; dsDNA, one strand shown
# Sequence of GST-WRKY1(266-371) (Q9SI37 266-371): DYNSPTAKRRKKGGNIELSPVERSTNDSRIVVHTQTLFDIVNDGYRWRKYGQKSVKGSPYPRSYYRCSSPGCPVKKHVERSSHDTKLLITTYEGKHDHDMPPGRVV
# How it was run: as §1
# GST-ANAC092(1-176) = target: T6, GST-ANAC092(1-176) (Arabidopsis thaliana, UniProt Q9FKA0 1-176); details: protein: recombinant; tags: GST; chain copies: 2; dsDNA, one strand shown
# T6 sequence: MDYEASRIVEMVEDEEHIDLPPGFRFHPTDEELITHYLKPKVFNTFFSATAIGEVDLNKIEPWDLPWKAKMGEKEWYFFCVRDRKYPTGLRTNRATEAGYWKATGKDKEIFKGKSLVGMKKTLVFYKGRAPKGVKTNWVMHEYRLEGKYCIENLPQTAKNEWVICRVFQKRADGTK
# How it was run: as §1
# GST-NST2(1-184) = target: T7, GST-NST2(1-184) (Arabidopsis thaliana, UniProt Q9M274 1-184); details: protein: recombinant; tags: GST; chain copies: 2; dsDNA, one strand shown
# T7 sequence: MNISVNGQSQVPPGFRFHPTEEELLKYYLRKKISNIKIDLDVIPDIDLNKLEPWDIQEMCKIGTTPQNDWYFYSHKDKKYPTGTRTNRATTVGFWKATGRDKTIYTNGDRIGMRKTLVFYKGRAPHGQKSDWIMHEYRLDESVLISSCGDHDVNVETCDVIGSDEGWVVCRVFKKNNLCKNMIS
# How it was run: as §1
# GST-VND7 NAC domain = target: T8, GST-VND7 NAC domain (Arabidopsis thaliana, UniProt Q9C8W9 9-158); details: protein: recombinant; tags: GST; chain copies: 2; dsDNA, one strand shown
# T8 sequence: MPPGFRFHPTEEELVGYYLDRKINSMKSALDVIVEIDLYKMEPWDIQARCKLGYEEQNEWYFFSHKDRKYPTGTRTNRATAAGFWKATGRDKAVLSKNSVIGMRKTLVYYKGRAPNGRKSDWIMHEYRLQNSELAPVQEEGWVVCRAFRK
# How it was run: as §1
# GST-ANAC055(1-171) = target: T9, GST-ANAC055(1-171) (Arabidopsis thaliana, UniProt Q9LDY8 1-171); details: protein: recombinant; tags: GST; chain copies: 2; dsDNA, one strand shown
# T9 sequence: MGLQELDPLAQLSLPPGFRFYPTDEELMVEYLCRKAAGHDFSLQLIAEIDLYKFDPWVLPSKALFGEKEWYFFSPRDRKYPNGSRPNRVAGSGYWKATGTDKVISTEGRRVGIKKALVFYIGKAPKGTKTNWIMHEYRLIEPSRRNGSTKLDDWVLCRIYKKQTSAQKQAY
# How it was run: as §1
# GST-ATAF1 NAC domain = target: T10, GST-ATAF1 NAC domain (Arabidopsis thaliana, UniProt Q39013 7-158); details: protein: recombinant; tags: GST; chain copies: 2; dsDNA, one strand shown
# T10 sequence: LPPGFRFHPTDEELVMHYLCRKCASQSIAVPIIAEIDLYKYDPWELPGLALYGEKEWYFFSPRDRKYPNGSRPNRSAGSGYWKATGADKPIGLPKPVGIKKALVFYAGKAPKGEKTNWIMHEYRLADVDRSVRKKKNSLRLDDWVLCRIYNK
# How it was run: as §1
# GST-NTL6(1-168) = GST-NTL6(1-168) (Arabidopsis thaliana, UniProt Q9SCK6 1-168); details: protein: recombinant; tags: GST; chain copies: 2; dsDNA, one strand shown
# Sequence of GST-NTL6(1-168) (Q9SCK6 1-168): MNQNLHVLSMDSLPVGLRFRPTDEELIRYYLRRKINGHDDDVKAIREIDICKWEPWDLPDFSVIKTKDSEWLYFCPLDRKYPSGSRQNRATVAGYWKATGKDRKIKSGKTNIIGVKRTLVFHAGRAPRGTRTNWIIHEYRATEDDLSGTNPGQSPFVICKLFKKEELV
# How it was run: as §1
# GST-NTL8 NAC domain = target: T11, GST-NTL8 NAC domain (Arabidopsis thaliana, UniProt Q9XIN7 14-156); details: protein: recombinant; tags: GST; chain copies: 2; dsDNA, one strand shown
# T11 sequence: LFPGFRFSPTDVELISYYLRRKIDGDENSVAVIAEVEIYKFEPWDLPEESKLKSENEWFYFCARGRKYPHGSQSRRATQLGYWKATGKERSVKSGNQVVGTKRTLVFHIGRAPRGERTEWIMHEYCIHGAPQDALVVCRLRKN
# How it was run: as §1
Sequence,binding signal (GST-ANAC019 NAC domain) [E-score],binding signal [1] [E-score],binding signal (GST-NAP(1-166)) [E-score],binding signal (GST-SND1(1-203)) [E-score],binding signal (GST-VND3 NAC domain) [E-score],binding signal (GST-WRKY1(266-371)) [E-score],binding signal (GST-ANAC092(1-176)) [E-score],binding signal (GST-NST2(1-184)) [E-score],binding signal (GST-VND7 NAC domain) [E-score],binding signal (GST-ANAC055(1-171)) [E-score],binding signal (GST-ATAF1 NAC domain) [E-score],binding signal (GST-NTL6(1-168)) [E-score],binding signal (GST-NTL8 NAC domain) [E-score]
ACCGTCAA,0.156,0.117,0.092,0.148,0.126,0.41,–,–,–,–,–,–,–
CACGCGAC,–,0.462,0.0736,0.351,–,0.11,0.421,0.161,0.064,–,–,–,–
GGCGTGTA,0.198,0.439,0.13,0.142,0.118,–,0.4,0.14,–,0.109,0.163,–,–
CACGCATA,–,0.411,0.147,0.18,0.116,–,0.397,0.121,–,0.0626,–,–,–
AGGGAAAC,0.0754,0.071,0.14,0.0839,0.0608,–,0.0845,–,–,–,0.0887,0.115,0.482
GTCAATTA,–,0.159,–,0.122,0.104,0.42,–,0.147,–,0.0852,0.202,–,–
GCTAAGTA,–,–,0.0551,0.121,0.0851,–,–,–,–,–,–,0.429,–
CCCTCCCC,0.226,0.308,–,0.405,–,0.0672,0.299,0.169,0.198,–,0.121,0.353,0.336
CTTGACTA,0.0925,–,–,0.0644,0.159,0.462,–,0.0888,–,0.0781,0.142,–,0.0949
AGCGTCAA,–,0.158,0.0978,0.246,–,0.408,0.0554,0.135,0.0921,–,0.0689,–,0.12
ACAGGGAA,–,–,0.0751,0.108,0.115,–,0.128,0.0924,–,0.0748,–,0.239,0.409
GTCAAGTA,–,0.186,–,0.0698,0.137,0.417,–,–,–,0.0988,0.136,–,–
GTCAAAAC,–,0.11,0.111,0.148,0.176,0.447,–,–,–,–,0.178,–,0.0569
ATTAAGTA,–,0.144,–,0.267,0.131,–,0.0822,0.231,–,0.182,0.215,0.441,–
TCCGTCAA,0.0961,–,–,0.063,0.105,0.412,–,–,–,–,–,–,–
GTCAAAAA,0.0995,0.0617,–,0.216,–,0.442,0.114,0.121,0.0546,–,0.154,–,0.0654
AGGAAAGC,0.214,0.0813,0.0763,0.188,–,–,0.23,0.0888,0.177,0.119,0.124,0.253,0.436
